Results as given in PubChem BioAssay (Tox21).
Inconclusive results are not listed. Activity calls are given as the source filed them. Unless noted, calls follow the shape of the dose curve; as a rule, active = well fitted curve in the direction sought with a large enough effect in the repeat runs; inconclusive = weak or mixed curves; inactive = no such curve, though single readings can be large; an effect the other way counts as inactive or inconclusive.

Columns and labels:
[1] = qHTS assay to test for compound auto fluorescence at 535 nm (green) in HEK293 cells (AID 720680)
[2] = qHTS assay to test for compound auto fluorescence at 460 nm (blue) in HEK293 cell free culture (AID 720681)
In short: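 Blue fluorescence (Ex 405/Em 460 nm, triamterene-equivalent) was read immediately after pin transfer of compound or DMSO into medium (DMEM, 10% FBS) without cells.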

[3] = qHTS assay to test for compound auto fluorescence at 535 nm (green) in HEK293 cell free culture (AID 720682)
In short: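 Read-out: 485/535 nm fluorescence intensity, calibrated against fluorescein. Medium only (DMEM + 10% FBS, no cells); test compound or DMSO vehicle added by pintool before plate reading.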

[4] = qHTS assay to test for compound auto fluorescence at 590 nm (red) in HepG2 cell free culture (AID 720684)
In short: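 Steps: dispense MEM/10% FBS medium, no cells; pin compound or DMSO vehicle; read red channel, Ex/Em 540/590 nm. Output given as Rose Bengal sodium equivalents.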

[5] = qHTS assay to test for compound auto fluorescence at 460 nm (blue) in HepG2 cell free culture (AID 720685)
In short: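 Compound (23 nL) or DMSO pinned into cell-free MEM with 10% FBS; blue fluorescence read at 405/460 nm excitation/emission, expressed as auto-fluorescence equivalency to triamterene.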

[6] = qHTS assay to test for compound auto fluorescence at 535 nm (green) in HepG2 cell free culture (AID 720686)
[7] = qHTS assay to test for compound auto fluorescence at 460 nm (blue) in HepG2 cells (AID 720687)
In short: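 Blue-channel autofluorescence (Ex/Em 405/460 nm, triamterene-equivalent) was measured after 1 hr compound exposure at 37 C, 5% CO2. Cells were HepG2, plated overnight at 37 C in MEM plus 10% FBS.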

[8] = molecular target: Glucocorticoid receptor (Homo sapiens) (UniProt P04150); assay: qHTS assay to identify small molecule antagonists of the glucocorticoid receptor (GR) signaling pathway (AID 720692; active = well fitted inhibition curve with a large enough effect in the signal ratio in the repeat runs, not every such curve was filed as active; the % refers to the signal ratio; also: potency is read from the fitted curve at half-maximal effect)
Sequence of Glucocorticoid receptor (Homo sapiens) (P04150 whole entry, looked up): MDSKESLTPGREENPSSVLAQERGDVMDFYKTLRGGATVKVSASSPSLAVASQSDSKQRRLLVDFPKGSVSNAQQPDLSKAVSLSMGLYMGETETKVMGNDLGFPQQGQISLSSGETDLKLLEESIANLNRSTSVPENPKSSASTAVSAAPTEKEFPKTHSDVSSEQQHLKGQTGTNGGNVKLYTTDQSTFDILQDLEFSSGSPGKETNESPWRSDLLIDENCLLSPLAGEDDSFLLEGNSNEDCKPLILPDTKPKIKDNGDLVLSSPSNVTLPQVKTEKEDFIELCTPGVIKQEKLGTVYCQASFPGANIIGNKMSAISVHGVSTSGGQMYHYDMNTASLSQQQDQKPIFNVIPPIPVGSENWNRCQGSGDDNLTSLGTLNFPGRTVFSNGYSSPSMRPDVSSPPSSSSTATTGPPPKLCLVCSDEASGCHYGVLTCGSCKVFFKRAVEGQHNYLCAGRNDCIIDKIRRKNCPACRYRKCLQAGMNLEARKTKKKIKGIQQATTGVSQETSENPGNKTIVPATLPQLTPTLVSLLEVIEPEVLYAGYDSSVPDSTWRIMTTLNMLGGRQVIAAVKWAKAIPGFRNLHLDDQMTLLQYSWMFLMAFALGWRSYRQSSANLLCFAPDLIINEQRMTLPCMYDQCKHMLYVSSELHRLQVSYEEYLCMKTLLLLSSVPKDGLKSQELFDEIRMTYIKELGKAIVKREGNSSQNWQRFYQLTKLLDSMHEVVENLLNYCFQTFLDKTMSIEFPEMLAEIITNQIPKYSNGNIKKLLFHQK
In short: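 GR-bla HeLa cells (beta-lactamase reporter under glucocorticoid response element) were pre-plated 4 h at 37 C, treated with compounds plus 5 nM dexamethasone (final) for 18 h, then read by LiveBLAzer B/G FRET fluorescence after 2 h.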

[9] = qHTS assay to identify small molecule antagonists of the glucocorticoid receptor (GR) signaling pathway - cell viability counter screen (AID 720693); also: nearly all actives have a fitted effect of over 55% in size
[10] = qHTS assay for identifying genotoxic compounds that show differential cytotoxicity against isogenic chicken DT40 cell lines with known DNA damage response pathways - wild type cell line (AID 743012); also: nearly all actives have a fitted effect of over 60% in size; also: potency is read from the fitted curve at half-maximal effect
In short: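 Parental DNA repair-proficient DT40 cells, 300 per well, were pre-incubated ~0.5 h at 37 C/5% CO2, pin-dosed with compounds in DMSO, then incubated 40 h. Viability was read as CellTiter-Glo luminescence after 30 min at room temperature.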

[11] = qHTS assay for identifying genotoxic compounds that show differential cytotoxicity against isogenic chicken DT40 cell lines with known DNA damage response pathways - Rev3 mutant cell line (AID 743014); also: nearly all actives have a fitted effect of over 55% in size; also: potency is read from the fitted curve at half-maximal effect
[12] = qHTS assay for identifying genotoxic compounds that show differential cytotoxicity against isogenic chicken DT40 cell lines with known DNA damage response pathways - Rad54/Ku70 mutant cell line (AID 743015); also: nearly all actives have a fitted effect of over 60% in size; also: potency is read from the fitted curve at half-maximal effect
[13] = qHTS assay to identify small molecule antagonists of the androgen receptor (AR) signaling pathway - cell viability counter screen (AID 743033; also: nearly all actives have a fitted effect of over 45% in size)
[14] = qHTS assay to identify small molecule antagonists of the androgen receptor (AR) signaling pathway using the MDA cell line - cell viability counter screen (AID 743041; also: nearly all actives have a fitted effect of over 45% in size)
In short: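 Cells were plated at 3,000 per well and left 5 h. Compounds in DMSO were then pinned in, followed by R1881. After 16 h at 37C, CellTiter-Fluor fluorescence gave viability.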

[15] = molecular target: Glucocorticoid receptor (Homo sapiens) (UniProt P04150); assay: qHTS assay to identify small molecule agonists of the glucocorticoid receptor (GR) signaling pathway (AID 720691; active = well fitted activation curve with a large enough effect in the signal ratio in the repeat runs, not every such curve was filed as active; the % refers to the signal ratio)
In short: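 GR-bla HeLa cells (beta-lactamase reporter under glucocorticoid response element) were plated 4 h at 37 C/5% CO2, given compounds in DMSO, and incubated 18 h at 37 C. LiveBLAzer B/G FRET substrate was added for 2 h at room temperature, then fluorescence intensity read.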

[16] = qHTS assay to test for compound auto fluorescence at 590 nm (red) in HEK293 cell free culture (AID 720683)
In short: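 Red-channel autofluorescence of compounds in culture medium (DMEM, 10% FBS), no cells, measured at 540/590 nm. Rose Bengal sodium is the reference fluorophore for equivalence.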

[17] = molecular target: Androgen receptor (Homo sapiens) (UniProt P10275); assay: qHTS assay to identify small molecule antagonists of the androgen receptor (AR) signaling pathway (AID 743035; active = well fitted inhibition curve with a large enough effect in the signal ratio in the repeat runs, not every such curve was filed as active; the % refers to the signal ratio)
Sequence of Androgen receptor (Homo sapiens) (P10275 whole entry, looked up): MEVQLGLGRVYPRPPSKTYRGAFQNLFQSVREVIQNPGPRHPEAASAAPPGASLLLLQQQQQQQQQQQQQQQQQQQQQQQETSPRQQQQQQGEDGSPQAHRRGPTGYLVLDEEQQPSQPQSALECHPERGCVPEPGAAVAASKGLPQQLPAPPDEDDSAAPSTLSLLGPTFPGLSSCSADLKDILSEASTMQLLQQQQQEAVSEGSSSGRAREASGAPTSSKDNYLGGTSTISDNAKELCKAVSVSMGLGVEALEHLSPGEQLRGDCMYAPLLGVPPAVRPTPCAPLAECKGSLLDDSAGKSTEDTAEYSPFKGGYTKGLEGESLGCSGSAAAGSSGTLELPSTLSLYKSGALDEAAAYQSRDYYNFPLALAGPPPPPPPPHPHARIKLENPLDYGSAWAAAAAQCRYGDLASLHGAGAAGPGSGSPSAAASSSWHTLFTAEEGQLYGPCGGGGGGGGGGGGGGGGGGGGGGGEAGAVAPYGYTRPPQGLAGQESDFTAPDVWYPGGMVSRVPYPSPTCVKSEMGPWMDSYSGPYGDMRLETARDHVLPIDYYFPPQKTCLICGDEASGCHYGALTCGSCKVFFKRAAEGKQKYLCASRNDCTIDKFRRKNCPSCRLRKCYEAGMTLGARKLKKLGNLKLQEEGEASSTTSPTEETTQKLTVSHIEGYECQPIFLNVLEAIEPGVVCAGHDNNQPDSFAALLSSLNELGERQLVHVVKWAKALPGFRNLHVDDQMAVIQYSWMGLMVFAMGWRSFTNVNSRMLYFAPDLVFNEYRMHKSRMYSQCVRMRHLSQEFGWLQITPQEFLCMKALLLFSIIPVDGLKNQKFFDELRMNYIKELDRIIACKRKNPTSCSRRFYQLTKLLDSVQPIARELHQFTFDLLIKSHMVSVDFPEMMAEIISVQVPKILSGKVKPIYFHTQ
In short: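 HEK293 cells stably carrying a UAS-driven beta-lactamase reporter (AR-UAS-bla GripTite) were plated for 4 h at 37C, then given compound and the agonist R1881 and incubated 16 h. Reporter activity was read by LiveBLAzer B/G FRET fluorescence after 2 h at room temperature.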

[18] = molecular target: Androgen receptor (Homo sapiens) (UniProt P10275); assay: qHTS assay to identify small molecule agonists of the androgen receptor (AR) signaling pathway using the MDA cell line (AID 743040; also: nearly all actives have a fitted effect of over 20% in size)
In short: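 Cells plated, 5 h at 37C/0% CO2; compound or DMSO pinned; 16 h at 37C; ONE-Glo added; luminescence measured after 30 min at room temperature. Reporter line: MDA-kb2 with MMTV-luciferase responsive to AR and GR.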

[19] = molecular target: Androgen receptor (Homo sapiens) (UniProt P10275); assay: qHTS assay to identify small molecule antagonists of the androgen receptor (AR) signaling pathway using the MDA cell line (AID 743042; also: nearly all actives have a fitted effect of over 55% in size)
In short: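 Antagonist mode: compounds plus R1881 agonist added to MDA-kb2 AR-luc cells, incubated 16 h at 37C. Luciferase reporter luminescence quantified, with multiplexed CellTiter-Fluor readout for cell viability.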
% is scaled to controls: 0 for no effect and ±100 for the full control effect.

Cc1cc(C)c(N=Nc2c(O)c(S(=O)(=O)O)cc3cc(S(=O)(=O)O)ccc23)cc1C
inactive: fluorescence, % of fluorescein [1] -0.0092% [at 9.17 µM] | fluorescence, % of fluorescent control [2] -0.0769% [at 9.17 µM] | activity change [3] 0.0216% [at 9.17 µM] | fluorescence, % of Rose Bengal [4] 0.0175% [at 9.17 µM] | fluorescence, % of fluorescent control [5] -0.11% [at 9.17 µM] | fluorescence, % of fluorescein control [6] -0.0747% [at 9.17 µM] | fluorescence, % of fluorescent control [7] -0.0207% [at 9.17 µM] | activity change, negative = inhibition [8] 0.597% [at 7.04 µM] | viability change, negative = cytotoxic [9] -0.62% [at 7.04 µM] | activity change, negative = cytotoxicity [10] -7.67% [at 8.52 µM] | activity, negative = cytotoxicity [11] 0.342% [at 8.53 µM] | activity change, negative = cytotoxicity [12] 1.01% [at 8.55 µM] | activity change, negative = cytotoxicity [13] -2% [at 7.04 µM] | viability change, negative = cytotoxic [14] -1.15% [at 8.47 µM]

CC1(C)[C@@H]2CC[C@@]1(C)[C@H](O)C2
inactive: outcome [1] | outcome [2] | outcome [3] | outcome [4] | outcome [5] | outcome [6] | outcome [7] | Potency [8] | outcome [9] | Potency [10] | Potency [12] | outcome [13]

COc1ccc2cc1Oc1cc3c(cc1OC)CC[N+](C)(C)[C@H]3Cc1ccc(cc1)Oc1c(OC)c(OC)cc3c1[C@@H](C2)[N+](C)(C)CC3
inactive: outcome [1] | outcome [2] | outcome [3] | outcome [4] | outcome [5] | outcome [6] | outcome [7] | Potency [15] | Potency [8] | outcome [9] | Potency [12] | outcome [13] | Potency [14]

C[C@@H]1CCC[C@H](C)N1
inactive: fluorescence, % of fluorescein [1] -0.0078% [at 18.6 µM] | fluorescence, % of fluorescent control [2] -0.0158% [at 18.6 µM] | activity change [3] 0.0087% [at 18.6 µM] | fluorescence, % of Rose Bengal [4] 0.0262% [at 18.6 µM] | fluorescence, % of fluorescent control [5] -0.0314% [at 18.6 µM] | fluorescence, % of fluorescein control [6] -0.001% [at 18.6 µM] | fluorescence, % of fluorescent control [7] 0.0179% [at 18.6 µM] | Potency [8] | outcome [9] | Potency [10] | outcome [13] | Potency [14]

CC(=O)OCC(=O)[C@@]1(O)[C@H](C)C[C@H]2[C@@H]3CCC4=CC(=O)C=C[C@]4(C)[C@@]3(F)[C@@H](O)C[C@@]21C
inactive: outcome [1] | outcome [2] | outcome [3] | outcome [16] | outcome [5] | outcome [6] | outcome [9] | Potency [10] | Potency [12] | outcome [13] | Potency [14]

C[N+](C)(C)CCCCCCCCCC[N+](C)(C)C
inactive: outcome [1] | outcome [2] | outcome [3] | outcome [16] | outcome [5] | outcome [6] | outcome [7] | Potency [15] | outcome [9] | Potency [10] | Potency [11] | outcome [13] | Potency [14]

CC(C)[C@H]1CC[C@@H](C)CC1=O
inactive: outcome [1] | outcome [2] | outcome [3] | outcome [16] | outcome [5] | outcome [6] | outcome [9] | Potency [10] | Potency [11] | Potency [12] | Potency [14]

CC(C)NNC(=O)c1ccncc1
inactive: outcome [1] | outcome [2] | outcome [3] | outcome [4] | outcome [5] | outcome [6] | Potency [8] | outcome [9] | Potency [10] | outcome [13] | Potency [17] | Potency [18] | outcome [19]

CCCCCCCCCCOc1cc2c(=O)c(C(=O)OCC)c[nH]c2cc1OCC
inactive: outcome [1] | outcome [2] | outcome [3] | outcome [16] | outcome [5] | outcome [6] | outcome [7] | outcome [9] | Potency [10] | Potency [11] | Potency [12] | outcome [13] | Potency [14]

N[C@@H](CCC(=O)O)C(=O)O
inactive: outcome [1] | outcome [2] | outcome [3] | outcome [4] | outcome [5] | outcome [6] | outcome [7] | Potency [15] | Potency [8] | outcome [9] | Potency [10] | Potency [11] | Potency [12] | outcome [13] | Potency [14]

C[C@H]1C[C@H]2[C@@H]3CCC4=CC(=O)C=C[C@]4(C)[C@H]3C(=O)C[C@]2(C)[C@@]1(O)C(=O)CO
active: Potency [8] 2.13 µM
inactive: outcome [1] | outcome [2] | outcome [3] | outcome [4] | outcome [5] | outcome [6] | outcome [7] | Potency [15] | outcome [9] | Potency [10] | Potency [12] | Potency [14]

CCNS(=O)(=O)c1ccc(C)cc1
inactive: outcome [1] | outcome [2] | outcome [3] | outcome [16] | outcome [5] | outcome [6] | outcome [7] | Potency [15] | outcome [9] | Potency [10] | Potency [11] | Potency [12] | outcome [13] | Potency [14]

N[C@H](C(=O)O)[C@@H](O)c1ccc(O)c(O)c1
inactive: outcome [1] | outcome [2] | outcome [3] | outcome [4] | outcome [5] | outcome [6] | outcome [7] | Potency [15] | Potency [8] | outcome [9] | outcome [13] | Potency [14]
active: Potency [10] 13.3 µM | Potency [11] 16.8 µM | Potency [12] 21.1 µM
